Screening results from PubChem BioAssay.
CHRM1 PAM = positive allosteric modulators of human M1 muscarinic receptor; P11229; CHO-K1 hM1, Fluo-8 calcium fluorescence, ACh EC20; 0% = ACh EC20, 100% = maximal ACh; activation, % at 3 µM; 0.088% of 360,000 active; in the data active = activation above about 19%, passing the limit was not always enough
Target sequence (P11229 whole entry, looked up): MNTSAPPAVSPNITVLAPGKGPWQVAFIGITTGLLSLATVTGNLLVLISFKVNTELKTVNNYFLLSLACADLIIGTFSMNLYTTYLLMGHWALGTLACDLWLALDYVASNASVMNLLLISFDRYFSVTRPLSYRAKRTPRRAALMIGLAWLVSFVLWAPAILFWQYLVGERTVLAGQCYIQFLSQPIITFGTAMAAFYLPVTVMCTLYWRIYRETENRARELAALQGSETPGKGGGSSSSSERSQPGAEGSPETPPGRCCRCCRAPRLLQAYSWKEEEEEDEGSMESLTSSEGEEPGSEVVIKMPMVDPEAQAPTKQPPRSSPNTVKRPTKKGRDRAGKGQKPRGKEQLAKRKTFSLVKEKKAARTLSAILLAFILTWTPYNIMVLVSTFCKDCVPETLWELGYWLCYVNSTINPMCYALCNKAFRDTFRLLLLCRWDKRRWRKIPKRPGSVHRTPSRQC
CHRM1 antagonist = antagonists of human M1 muscarinic receptor | P11229 | CHO-K1 hM1, Fluo-8 calcium fluorescence, ACh EC80 antagonist | inhibition, % at 3 µM | 1.3% of 360,000 active | AID 588852;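 active = percent inhibition above its own plate's cutoff, namely the mean of that plate's compound wells plus 3 SD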;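 note: peak over basal fluorescence ratio during 140 s after agonist addition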
M1 PAM parental = counter-screen for M1 PAMs: effect in parental CHO-K1 cells; AID 602247; activation, % at 3 µM; ATP EC20, Fluo-8 calcium fluorescence; 0% at ATP EC20, 100% at ATP max; 0.02% of 360,000 active;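 active = activation above the run cutoff, the mean activation of all test compounds plus 3 SD, cut at about 40% in these data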;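 note: peak over basal fluorescence ratio in a 140 s read after ATP addition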
CHO-K1 Ca antag = nonselective inhibitor or artifact in parental CHO-K1 cells. 0.6% of 360,000 active. inhibition, % at 3 µM. ATP-induced calcium, Fluo-8 fluorescence;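 active = inhibition above a per-plate cutoff, the plate's mean sample inhibition plus 3 SD, cut at about 24% in these data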
M1 ag parental = M1 agonist counterscreen hit in parental CHO-K1 cells | AID 602248 | Fluo-8 calcium fluorescence; scaled to maximal ATP response, vehicle zero | 0.48% of 360,000 active | activation, % at 3 µM; in the data active = activation above about 15%;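 note: untransfected CHO-K1 host cells lacking M1 receptor as counterscreen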
M1 ag = activates human CHRM1 receptor; CHO-K1 hM1, Fluo-8 calcium fluorescence, agonist mode; 0% DMSO, 100% acetylcholine EC100; P11229; AID 588814; 0.33% of 360,000 active; activation, % at 3 µM;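 active = activation above the run's mean compound activation plus 3 SD, cut at about 16% in these data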;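 note: peak over basal fluorescence ratio within a 140 s kinetic read after compound addition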
A number is an active result; 0 = inactive. The list is not random: actives were taken first. Their share in the collection is about 2.3%.

SMILES	CHRM1 PAM	CHRM1 antagonist	M1 PAM parental	CHO-K1 Ca antag	M1 ag parental	M1 ag
Cc1nc([N+](=O)[O-])c(SCC(N)=O)n1Cc1ccccc1	0	0	0	0	0	0
Nc1ncnc2c1ncn2C1CCCO1 (centres undefined)	0	0	0	0	0	19.5
Cc1ccc(S(=O)(=O)ON=C2CCN(S(=O)(=O)c3ccccc3)CC2)cc1	0	0	0	0	0	0
Cc1ccc(/C=C2/C(=O)N(c3ccccc3)C(=S)N2C)o1	0	0	0	25	0	0
COc1ccccc1-c1ccc(/C=C2\C=CC(=O)O2)o1	0	0	0	0	28.0	27.0
COc1ccc(/C=N/NC(=O)c2ccc(CN3C(=O)c4cccc5cccc3c45)cc2)cc1O	0	0	0	0	0	23.1
CCOC(=O)C1CCN(C(=O)COC(=O)/C=C/c2ccccc2)CC1	0	0	0	0	0	0
CCOc1ccccc1NC(=O)CCNS(=O)(=O)c1cccc2nonc12	0	0	0	0	0	0
CN(C)Cc1ccccc1Sc1ccc(O)cc1O	0	0	0	0	0	18.3
CCN(CC)S(=O)(=O)c1ccc(NC(=O)COC(=O)CCc2cc(OC)c(OC)c(OC)c2)cc1	0	0	0	0	0	0
CCCCCCC(C)OC(=O)Nc1cccc2ccccc12 (centres undefined)	0	0	0	0	0	0
CCOC(=O)C1CCN(CC(C)(C)NS(=O)(=O)c2ccccc2)CC1	0	0	0	0	18.5	0
CN(CC(=O)NC1CCN(Cc2ccccc2)CC1)S(=O)(=O)c1ccc(Cl)cc1	0	0	0	0	0	0
CCCN(Cc1cc2ccccc2[nH]c1=O)C(=O)c1cccc([N+](=O)[O-])c1	0	0	0	0	0	0
OCCC1CN(Cc2nc(-c3ccccc3)cs2)CCN1C1CCCC1 (centres undefined)	0	45	0	0	0	0
COc1ccccc1OCCNC(=O)Cc1ccc(S(=O)(=O)N2CCOCC2)s1	0	0	0	0	0	0
CN(C)CCCN(Cc1ccccc1)C(=S)NCc1ccccc1	0	0	0	0	0	0
Cc1cc(OCC(=O)Nc2ccc(CN3CCOCC3)cc2)ccc1Cl	0	0	0	0	0	0
CN(C)C(=O)CCc1ccc2c3c([nH]c2c1)[C@]1(C)[C@@H](C(=O)N2CCOCC2)C[C@H](CC(=O)NCCN2CCOCC2)C(=O)N1CC3	0	0	0	24.4	0	0
CCc1nc2ccc(C(=O)N(C)CCCN(C)C)cn2c1N(C)C(=O)C1CCCCC1	0	0	0	0	0	0
O=C(Nc1cccc(Br)c1)c1ccc(Cl)c(S(=O)(=O)N2CCOCC2)c1	0	42.8	0	0	0	0
CCOC(=O)C1CCCN(C(=O)C2CCN(C(=O)Nc3ccccc3)CC2)C1 (centres undefined)	0	0	0	0	0	0
CC(C)N(CC#CCC(O)(c1ccccc1)c1ccccc1)C(C)C	0	38.9	0	0	0	0
N#CCC(=O)N/N=C/c1cc([N+](=O)[O-])ccc1N1CCOCC1	0	0	0	26	0	0
CC(C)CC(O)(c1ccccc1)C(CN1CCOCC1)c1ccccc1 (centres undefined)	0	0	0	0	0	0
SMILES	CHRM1 PAM	CHRM1 antagonist	M1 PAM parental	CHO-K1 Ca antag	M1 ag parental	M1 ag
O=C(NCCCN1CCOCC1)c1ccc2c(c1)N(Cc1cccc(Cl)c1)C(=O)c1ccccc1S2=O (centres undefined)	0	0	0	0	0	0
Cc1ccc(-n2c3nc(=O)[nH]c(=O)c-3cc3cc([N+](=O)[O-])ccc32)cc1C	0	30	0	0	0	0
CC1OC(CC(=O)O)CC2=C1C(=O)c1c(O)cccc1C2=O (centres undefined)	0	46	0	0	0	0
CC(C)(C)NC(=O)C[C@H]1C[C@H](C(=O)N2CCOCC2)[C@@]2(CCC3CCCC3)c3[nH]c4cc(-c5ccco5)ccc4c3CCN2C1=O	0	0	0	0	0	0
Cc1ccc2oc(C(=O)NCCCN3CCOCC3)c(C)c2c1	0	0	0	0	0	0
OCCC1CN(C/C(Cl)=C/c2ccccc2)CCN1C1CCCC1 (centres undefined)	0	22	0	0	0	0
COc1ccc(C(=O)c2sc(Nc3ccccc3)nc2N)cc1	0	0	0	0	0	0
CC1=NNC(=O)C1C(c1cccc(O)c1)C(C#N)C#N (centres undefined)	0	0	0	29	0	0
OC[C@H]1O[C@@H](c2nc3ccc(-c4nc(-c5ccc(Br)cc5)no4)cc3[nH]2)C[C@@H]1O	0	0	0	0	0	16.0
COc1ccc(NC2=NCC(Cc3ccc(Br)cc3)S2)cc1 (centres undefined)	0	79	0	0	0	0
Cc1ccc(N(C(=O)CNC(=O)c2ccco2)C(C(=O)NCC2CCCO2)c2ccccc2)cc1 (centres undefined)	0	0	0	0	0	0
COc1ccc(Nc2ncc(C(=O)N3CCN(Cc4ccccc4)CC3)c3ccccc23)cc1	0	32.1	0	0	0	0
CC(=O)c1ccc(N2CCN(C3CCC(C(C)(C)C)CC3)CC2)cc1 (centres undefined)	0	39	0	0	0	0
CCn1c(NCc2ccco2)nc2ccccc21	0	0	0	0	0	0
CC(C)CN1CCN(CCCOC(=O)Nc2cccc3ccccc23)CC1C (centres undefined)	0	31.9	0	0	0	0
COC(=O)c1ccc(NC(=O)C2CC3CCC2C3)cc1 (centres undefined)	0	0	0	0	0	0
O=C(CSC1=NS(=O)(=O)c2cc(F)ccc2N1)NCc1ccccc1	0	0	0	0	0	0
O=S(=O)(CC(O)(c1ccccc1)c1ccccc1)CC(O)(c1ccccc1)c1ccccc1	0	0	0	0	0	0
CCOC(=O)Cc1csc(NC(=O)c2ccncc2)n1	0	0	0	0	0	0
CC(=O)Oc1ccc2c(C)cc(=O)[nH]c2c1	0	0	0	25.9	0	0
CCOC(=O)Cc1csc(NC(=O)c2cc(-c3ccncc3)nc3ccccc23)n1	0	36.2	0	0	0	0
O=C(O)c1cc([N+](=O)[O-])ccc1NCc1ccccc1	0	0	0	0	0	0
CCOC(=O)c1sc(NC(=O)Nc2ccccc2)cc1C	0	0	0	29	17	0
CCn1nccc1NC(=O)c1csc([C@H]2C[C@H](O)[C@@H](CO)O2)n1	0	0	0	0	0	0
C/C(CC(=O)NCCN1CCOCC1)=N\NC(=O)c1ccncc1	0	0	0	0	0	0
CCc1ccc(NC(=O)NCCN2CCN(c3ccc(OC)cc3)CC2)cc1	0	0	0	0	15	0
